Target: Torsin-1A-interacting protein 1 (Homo sapiens) (UniProt Q5JTV8)
Assay: LAP1 binders from COS7 cell lysate, primary screen, small-molecule microarray, 635/667 nm fluorescence (AID 1116)
Conditions: COS7-hLAP1 lysate binding, 635 nm fluorescence, higher = more signal

Sequence of Torsin-1A-interacting protein 1 (Homo sapiens) (Q5JTV8 whole entry, looked up): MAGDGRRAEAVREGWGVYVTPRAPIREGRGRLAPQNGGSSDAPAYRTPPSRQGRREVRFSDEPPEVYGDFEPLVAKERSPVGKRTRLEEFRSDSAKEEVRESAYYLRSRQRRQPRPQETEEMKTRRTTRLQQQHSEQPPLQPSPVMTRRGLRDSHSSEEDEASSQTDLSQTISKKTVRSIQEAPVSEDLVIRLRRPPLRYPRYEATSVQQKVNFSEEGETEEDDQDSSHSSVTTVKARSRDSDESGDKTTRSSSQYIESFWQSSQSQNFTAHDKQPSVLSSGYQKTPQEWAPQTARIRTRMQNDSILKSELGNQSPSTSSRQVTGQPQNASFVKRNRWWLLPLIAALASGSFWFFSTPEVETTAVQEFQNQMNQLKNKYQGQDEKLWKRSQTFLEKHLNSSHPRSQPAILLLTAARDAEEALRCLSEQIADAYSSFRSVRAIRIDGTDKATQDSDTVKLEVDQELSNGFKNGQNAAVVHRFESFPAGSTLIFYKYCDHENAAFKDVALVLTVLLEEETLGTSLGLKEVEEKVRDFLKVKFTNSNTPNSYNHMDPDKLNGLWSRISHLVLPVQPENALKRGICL

Compound	composite z-score
COCCOC(=O)N1C(=O)[C@@]2(c3cc(C#CCC(C(=O)OC)C(=O)OC)ccc31)[C@H](C(=O)NC[C@H](O)c1ccccc1)[C@H]1C(=O)O[C@H](c3ccccc3)[C@H](c3ccccc3)N1[C@@H]2c1ccc(O)cc1	1.37
Cc1cccc([C@H]2C[C@H]3C(Br)=C[C@@H]2C(=O)[C@]32CO2)c1	-0.188
C=CCC(OC(C)=O)[C@@H]1[C@@H](N(Cc2ccc(-c3cccc(C(F)(F)F)c3)o2)C(=O)c2cccc3ccccc23)c2cc(OCCCO)ccc2N1C(=O)Cc1ccc(OC)cc1 (some centres not stated)	0.0368
CC(C)C[C@@H]1NC(=O)[C@@]23C(=O)N[C@@H](Cc4ccccc4)C2[C@H](C)[C@@]2(C)O[C@H]2C3/C=C/C/C=C\CNC(=O)[C@@H](C)NC1=O (some centres not stated)	-0.212
CCOC(=O)C1=CCN(S(=O)(=O)c2ccc(C)cc2)C1c1ccccc1 (configuration not stated)	0.553
COCCOC(=O)N1C(=O)[C@@]2(c3ccccc31)[C@H](c1ccccc1OCCO)N1[C@H](c3ccccc3)[C@H](c3ccccc3)OC(=O)[C@H]1[C@@H]2C(N)=O	1.29
C=C(COC)C(=O)CC[C@@H](OC(=O)c1cccnc1)c1ccccc1OCCO	0.519

Target: Alpha-bungarotoxin (Bungarus multicinctus) (UniProt P60615)
Assay: alpha-bungarotoxin binders on microarray, profiling panel, artefact control for SMM control protein annotation, biochemical, small-molecule microarray, Alexa647 label, 635/667 nm fluorescence (AID 1117)
Conditions: alpha-BTX-A647 binding fluorescence, higher = more signal

Sequence of Alpha-bungarotoxin (Bungarus multicinctus) (P60615 whole entry, looked up): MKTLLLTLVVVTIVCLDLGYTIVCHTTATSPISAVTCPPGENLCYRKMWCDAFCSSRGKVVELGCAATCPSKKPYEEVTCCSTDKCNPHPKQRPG

Compound	composite z-score
[N-]=[N+]=Nc1ccccc1C[C@]1(C(=O)O)N=C(c2ccc(OCCCO)cc2)O[C@H]1c1ccccc1	0.618
CN1C(=O)[C@@]2(Cc3ccccc3)N=C(c3ccc(OCCCO)cc3)O[C@H]2c2ccccc21	0.846
NC(=O)[C@@H]1[C@H]2C(=O)O[C@H](c3ccccc3)[C@H](c3ccccc3)N2[C@H](c2ccc(OCCO)cc2)[C@@]12C(=O)Nc1ccc(C#CCCO)cc12	1.13
Cc1ccc(S[C@]2(C(=O)NC(C)C)CC(=O)N(Cc3ccccc3Cl)[C@@H]2c2ccc(CO)cc2)cc1	1.07
CC(C)=CCCC(C)=CC(O)C1C=CC2C(=O)N(c3ccccc3)C(=O)C2N1Nc1ccccc1F (configuration not stated)	0.529
COc1cc2c(cc1OC)CN(C(=O)[C@@H]1[C@H]3C(=O)O[C@H](c4ccccc4)[C@H](c4ccccc4)N3[C@H](c3ccc(O)cc3)[C@@]13C(=O)Nc1ccc(C#CCCO)cc13)CC2	0.319
COc1cc(NN2C(C(O)C3CCCCC3)C=CC3C(=O)N(C)C(=O)C32)cc(OC)c1OC (configuration not stated)	1.72
CC(C)C(CO)N1C(=O)[C@@H]2[C@H]3C(=O)OCC=C[C@H]3OC23C=CCN(C(C)(C)C)C(=O)[C@@H]13 (some centres not stated)	-0.0022
COC(=O)[C@@]1(Cc2ccc(OC)cc2)[C@H]2c3cc(C(=O)N4CCCC4)n(Cc4ccc(S(C)(=O)=O)cc4)c3C[C@H]2CN1C(=O)c1ccccc1	0.448
CCCNC(=O)[C@@]1(Sc2ccc(C)cc2)CC(=O)N(C2CCCCC2)[C@@H]1c1ccc(CO)cc1I	0.231
CO[C@H]1O[C@H](CO)[C@@H](OC(=O)Nc2ccc(C#N)cc2)[C@@H]2OC(=O)[C@H](Cc3cccc(Br)c3)C/C=C/C[C@@H](Cc3cccc(Br)c3)C(=O)O[C@@H]12	0.764
COCCOC(=O)N1C(=O)[C@@]2(c3cc(C#CC4(O)CCCCCC4)ccc31)[C@H](C(=O)N1CCN(c3ncccn3)CC1)[C@H]1C(=O)O[C@H](c3ccccc3)[C@H](c3ccccc3)N1[C@@H]2c1ccccc1OCCO	0.684
CCCC=C(CCC)[C@@H](NC(=O)CCc1ccccc1)c1ccc(C(F)(F)F)cc1	1.23
CC(C)[C@H]1NC(=O)[C@@]23C(=O)N[C@@H](Cc4ccccc4)C2[C@H](C)[C@@]2(C)O[C@H]2C3/C=C/CCC/C=C/CNC(=O)[C@H](Cc2ccccc2)NC1=O (some centres not stated)	-0.498
CCCCNC(=O)c1ccc(C#C[Si](C(C)C)(C(C)C)C(C)C)c(OC(C)=O)c1	2.24
C=C(/C(=C/C[C@H](OC(=O)c1ccncc1)c1ccccc1OCCO)c1cnc2ccccc2c1)C(C)C	1.73
COc1cc(NN2C(C(O)c3cc(OC)c(OC)c(OC)c3)C=CC3C(=O)N(c4ccccc4)C(=O)C32)cc(OC)c1OC (configuration not stated)	2.35
COC(=O)[C@@]1(Cc2ccccc2)[C@H]2c3cc(C(=O)N4CCCC4)n(CCSCCO)c3C[C@H]2CN1C(=O)c1ccccc1	0.606
COCCOC(=O)N1C(=O)[C@@]2(c3cc(C#Cc4ccc(OC)cc4)ccc31)[C@H](c1ccc(OCCO)cc1)N1[C@H](c3ccccc3)[C@H](c3ccccc3)OC(=O)[C@H]1[C@@H]2C(=O)Nc1nc2ccccc2s1	0.885
COCCOC(=O)N1C(=O)[C@@]2(c3cc(C#CCC(C(=O)OC)C(=O)OC)ccc31)[C@H](c1ccc(O)cc1)N1[C@H](c3ccccc3)[C@H](c3ccccc3)OC(=O)[C@H]1[C@@H]2C(=O)NC[C@H](O)c1ccccc1	0.353

Source: PubChem BioAssay
